# Data from PubChem BioAssay (NCI).
# “And” between values parts separate entries of the source, which are not always exact repeats. Equal values may be shown once. This is part of a sample that, as a whole, favours compounds with a hit. Of some 83,000 tested, about 20% had one in any assay.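 A percent growth of 40 corresponds to 60% growth inhibition; 0 means no net growth; -100 means all cells died. Active threshold: below 10.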 Unmarked numbers belong to inactive results. The source made the active and inactive calls.
# Key:
# Assay in all cases: NCI-60 one-dose screen, 48 h (100 = growth as untreated, 0 = no growth, -100 = all killed)
# [1] = tested on: HCT-15 colon
# [2] = tested on: HT29 colon
# [3] = tested on: SNB-75 CNS
# [4] = tested on: SNB-19 CNS
# [5] = tested on: U251 CNS
# [6] = tested on: PC-3 prostate
# [7] = tested on: SK-MEL-5 melanoma
# [8] = tested on: UACC-62 melanoma
# [9] = tested on: LOX IMVI melanoma
# [10] = tested on: SK-MEL-28 melanoma
smiles,measurement,setting,value
Cn1cc(-c2csc(-c3cn(CCOC(N)=O)c4ccccc34)n2)c2cccnc21,growth,[1]; 10 µM unless noted,64%
same,growth,[2]; 10 µM unless noted,47.6%
same,growth,[3]; 10 µM unless noted,80.7%
same,growth,[4]; 10 µM unless noted,78.6%
same,growth,[5]; 10 µM unless noted,77.8%
same,growth,[6]; 10 µM unless noted,63.6%
same,growth,[7]; 10 µM unless noted,71.9%
same,growth,[8]; 10 µM unless noted,72.2%
same,growth,[9]; 10 µM unless noted,79%
O=C(CCl)N(O)c1ccc(/C=C/c2ccccc2)cc1,growth,[1]; 10 µM unless noted,78.3% and 66.3%
same,growth,[2]; 10 µM unless noted,73.1% and 38.7%
same,growth,[3]; 10 µM unless noted,95.9% and 96.3%
same,growth,[4]; 10 µM unless noted,90.1% and 86.7%
same,growth,[5]; 10 µM unless noted,81.5% and 73.5%
same,growth,[6]; 10 µM unless noted,85.7% and 86.6%
same,growth,[7]; 10 µM unless noted,68.6% and 65.3%
same,growth,[8]; 10 µM unless noted,74.6% and 72.2%
same,growth,[9]; 10 µM unless noted,46.8% and 36.1%
COc1ccc(C(=O)/C=C/c2ccc(OCc3ccc(Cl)cc3)cc2)cc1OC,growth,[1]; 10 µM,92.9%
same,growth,[1]; 100 µM,34.1%
same,growth,[2]; 10 µM,87.2%
same,growth,[2]; 100 µM,35.8%
same,growth,[3]; 10 µM,96.9%
same,growth,[3]; 100 µM,-26.3% (active)
same,growth,[4]; 10 µM,105%
same,growth,[4]; 100 µM,-47.3% (active)
same,growth,[5]; 10 µM,93.2%
same,growth,[5]; 100 µM,-90.3% (active)
same,growth,[6]; 10 µM,97.5%
same,growth,[6]; 100 µM,16.9%
same,growth,[7]; 10 µM,92.3%
same,growth,[7]; 100 µM,-10.4% (active)
same,growth,[8]; 10 µM,96.1%
same,growth,[8]; 100 µM,23.6%
same,growth,[9]; 10 µM,88.8%
same,growth,[9]; 100 µM,22.1%
same,growth,[10]; 10 µM,103%
same,growth,[10]; 100 µM,55.9%
CC(Sc1ccccc1)C(=O)O (stereo unspecified),growth,[1]; 10 µM unless noted,100%
same,growth,[2]; 10 µM unless noted,99.3%
same,growth,[3]; 10 µM unless noted,91.6%
same,growth,[4]; 10 µM unless noted,94.5%
same,growth,[5]; 10 µM unless noted,91.1%
same,growth,[6]; 10 µM unless noted,103%
same,growth,[7]; 10 µM unless noted,106%
same,growth,[8]; 10 µM unless noted,94.5%
same,growth,[9]; 10 µM unless noted,95.6%
Cc1ccc2nc3ccccc3c(NCc3ccc(Cl)cc3)c2c1,growth,[1]; 10 µM unless noted,14.5%
same,growth,[2]; 10 µM unless noted,5.35% (active)
same,growth,[3]; 10 µM unless noted,66.5%
same,growth,[4]; 10 µM unless noted,50.3%
same,growth,[5]; 10 µM unless noted,25.1%
same,growth,[6]; 10 µM unless noted,39.1%
same,growth,[7]; 10 µM unless noted,54%
same,growth,[8]; 10 µM unless noted,74%
same,growth,[9]; 10 µM unless noted,-57.1% (active)
CN1CCN(Cc2ccc(NC(=O)c3cccc(C#Cc4c(N)ncc5ccc(F)cc45)c3)cc2C(F)(F)F)CC1,growth,[1]; 10 µM unless noted,-77.9% (active)
same,growth,[2]; 10 µM unless noted,-56.1% (active)
same,growth,[3]; 10 µM unless noted,-92.4% (active)
same,growth,[4]; 10 µM unless noted,-85.9% (active)
same,growth,[5]; 10 µM unless noted,-67.9% (active)
same,growth,[6]; 10 µM unless noted,-19.2% (active)
same,growth,[7]; 10 µM unless noted,-83.1% (active)
same,growth,[8]; 10 µM unless noted,-51.1% (active)
same,growth,[9]; 10 µM unless noted,-97.9% (active)
COCCn1cc(-c2nc(-c3cn(CCOC)c4ncccc34)cs2)c2ccccc21,growth,[1]; 10 µM unless noted,18.1%
same,growth,[2]; 10 µM unless noted,89.5%
same,growth,[3]; 10 µM unless noted,64.6%
same,growth,[4]; 10 µM unless noted,71.1%
same,growth,[5]; 10 µM unless noted,72.8%
same,growth,[6]; 10 µM unless noted,73.1%
same,growth,[7]; 10 µM unless noted,7.97% (active)
same,growth,[8]; 10 µM unless noted,87.1%
same,growth,[9]; 10 µM unless noted,86.1%
COc1ccc(-c2[nH]c3ccccc3c2-c2ccc(OC)cc2)cc1,growth,[1]; 10 µM unless noted,39.8%
same,growth,[2]; 10 µM unless noted,29.8%
same,growth,[3]; 10 µM unless noted,31.5%
same,growth,[4]; 10 µM unless noted,53.6%
same,growth,[5]; 10 µM unless noted,44%
same,growth,[6]; 10 µM unless noted,47.5%
same,growth,[7]; 10 µM unless noted,58.1%
same,growth,[8]; 10 µM unless noted,56.7%
same,growth,[9]; 10 µM unless noted,46.3%
Cc1cc2nc(C(Cl)Cl)nc(-c3ccc(Cl)cc3)n2n1,growth,[1]; 10 µM unless noted,-20.4% (active)
same,growth,[2]; 10 µM unless noted,2.12% (active)
same,growth,[3]; 10 µM unless noted,-22.7% (active)
same,growth,[4]; 10 µM unless noted,12.6%
same,growth,[5]; 10 µM unless noted,4.15% (active)
same,growth,[6]; 10 µM unless noted,16.1%
same,growth,[7]; 10 µM unless noted,41.2%
same,growth,[8]; 10 µM unless noted,48.5%
same,growth,[9]; 10 µM unless noted,48.4%
CC[C@H](C)[C@H](NC(=O)[C@H](CCCCN)NC(=O)[C@H](CCCCN)NC(=O)[C@@H](NC(=O)[C@@H](NC(=O)[C@@H](N)Cc1cnc[nH]1)[C@@H](C)CC)[C@@H](C)CC)C(=O)N[C@@H](CCCNC(=N)N)C(=O)N[C@H](C(=O)N[C@@H](Cc1c[nH]c2ccccc12)C(=O)N[C@@H](Cc1ccc(O)cc1)C(=O)N[C@@H](CCCNC(=N)N)C(=O)N[C@@H](CCCCN)C(=O)N[C@@H](C)C(=O)N[C@@H](Cc1c[nH]c2ccccc12)C(=O)N[C@@H](Cc1cnc[nH]1)C(=O)N[C@H](C(=O)N[C@@H](CC(C)C)C(=O)NCC(=O)N[C@@H](CCCCN)C(=O)N[C@H](C(N)=O)C(C)C)C(C)C)[C@@H](C)O,growth,[1]; 10 µM unless noted,21.4%
same,growth,[2]; 10 µM unless noted,60.4%
same,growth,[3]; 10 µM unless noted,72.7%
same,growth,[4]; 10 µM unless noted,58.6%
same,growth,[5]; 10 µM unless noted,20.2%
same,growth,[6]; 10 µM unless noted,67.1%
same,growth,[7]; 10 µM unless noted,13.2%
same,growth,[8]; 10 µM unless noted,-56.3% (active)
same,growth,[9]; 10 µM unless noted,70.5%
CC(=O)/C=C/c1ccc(N(C)Cc2ccc(C(C)(C)C)cc2)cc1,growth,[1]; 10 µM,87.5%
same,growth,[1]; 100 µM,-36.9% (active)
same,growth,[2]; 10 µM,78.1%
same,growth,[2]; 100 µM,-10.7% (active)
same,growth,[3]; 10 µM,102%
same,growth,[3]; 100 µM,-59.5% (active)
same,growth,[4]; 10 µM,110%
same,growth,[4]; 100 µM,-31.2% (active)
same,growth,[5]; 10 µM,89.8%
same,growth,[5]; 100 µM,-100% (active)
same,growth,[6]; 10 µM,77.6%
same,growth,[6]; 100 µM,-26.1% (active)
same,growth,[7]; 10 µM,74.7%
same,growth,[7]; 100 µM,-100% (active)
same,growth,[8]; 10 µM,78.8%
same,growth,[8]; 100 µM,-57.1% (active)
same,growth,[9]; 10 µM,80.1%
same,growth,[9]; 100 µM,-100% (active)
same,growth,[10]; 10 µM,92.5%
same,growth,[10]; 100 µM,-82.3% (active)
